# Experimental data: the supplement of paper PMC4022240
# ± gives the standard deviation.
# T1: HaloTag-ATRX ADD domain (163-292)
# T1 chain: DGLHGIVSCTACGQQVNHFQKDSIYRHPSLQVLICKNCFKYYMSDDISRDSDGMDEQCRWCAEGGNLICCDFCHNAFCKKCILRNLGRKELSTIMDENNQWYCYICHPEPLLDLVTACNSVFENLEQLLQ
# Assays:
# Experiment in all cases: peptide microarray binding signal (635 nm), min-max normalized on array (fraction of array maximum); higher = stronger binding
# [1] = biological target: T1, HaloTag-ATRX ADD domain (163-292)
# Procedure, shortened: (§1)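 Triplicate spots of histone 13-mer peptide–cellulose conjugates with a Cy3 tracer were printed on nitrocellulose and probed for 1 h at 4°C with biotin-labelled HaloTag reader fusions (10 nM to 1 μM) plus streptavidin-Alexa Fluor 647 or rabbit histone antibodies (1:10,000 to 1:2,000) plus anti-rabbit Alexa 647. An Axon GenePix 4000B read the 635 nm channel. Binding signal is the spot-triplicate mean intensity after min-max scaling within each library.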
# [2] = biological target: HaloTag-ING2 PHD (mouse Ing2 200-280)
# Procedure, shortened: as §1
# [3] = biological target: anti-H3K4me3 antibody ab8580
# Procedure, shortened: as §1
# [4] = biological target: anti-H3K9me3 antibody ab8898
# Procedure, shortened: as §1
# [5] = peptide region: H3 11-23, peptide modifications: H3R17me2a H3K18me2, binder concentration: 1:2,000 dilution
# [6] = peptide region: H3 11-23, peptide modifications: H3R17me2a H3K18me2, binder concentration: 1:10,000 dilution
# [7] = peptide region: H3 11-23, peptide modifications: H3R17me2a, binder concentration: 1:2,000 dilution
# [8] = peptide region: H3 11-23, peptide modifications: H3R17me2a, binder concentration: 1:10,000 dilution
# [9] = peptide region: H3 11-23, peptide modifications: H3R17me2s, binder concentration: 1:2,000 dilution
# [10] = peptide region: H3 11-23, peptide modifications: H3R17me2s, binder concentration: 1:10,000 dilution
# [11] = peptide region: H3 11-23, peptide modifications: H3R17me2a H3K18me3, binder concentration: 1:2,000 dilution
# [12] = peptide region: H3 11-23, peptide modifications: H3R17me2a H3K18me3, binder concentration: 1:10,000 dilution
# [13] = peptide region: H3 11-23, peptide modifications: H3R17me2s H3K18me1, binder concentration: 1:2,000 dilution
# [14] = peptide region: H3 11-23, peptide modifications: H3R17me2s H3K18me1, binder concentration: 1:10,000 dilution
# [15] = peptide region: H3 11-23, peptide modifications: H3R17me2a H3K18me1, binder concentration: 1:2,000 dilution
# [16] = peptide region: H3 11-23, peptide modifications: H3R17me2a H3K18me1, binder concentration: 1:10,000 dilution
# [17] = peptide region: H3 20-32, binder concentration: 1:2,000 dilution
# [18] = peptide region: H3 20-32, binder concentration: 1:10,000 dilution
# [19] = peptide region: H3 11-23, peptide modifications: H3R17me2s H3K18me3, binder concentration: 1:2,000 dilution
# [20] = peptide region: H3 11-23, peptide modifications: H3R17me2s H3K18me3, binder concentration: 1:10,000 dilution
# [21] = peptide region: H3 11-23, peptide modifications: H3R17me2s H3K18ac, binder concentration: 1:2,000 dilution
# [22] = peptide region: H3 11-23, peptide modifications: H3R17me2s H3K18ac, binder concentration: 1:10,000 dilution
# [23] = peptide region: H3 11-23, peptide modifications: H3R17me2s H3K18me2, binder concentration: 1:2,000 dilution
# [24] = peptide region: H3 11-23, peptide modifications: H3R17me2s H3K18me2, binder concentration: 1:10,000 dilution
binder,measurement,setting,value
TGGKAPRKQLATK [H3 11-23 T G G K A P Rme2a Kme2 Q L A T K],peptide microarray binding signal,"[1]; peptide region: H3 11-23, peptide modifications: H3R17me2a H3K18me2, binder concentration: 50 nM",0.00937 ± 0.0035
same,peptide microarray binding signal,"[1]; peptide region: H3 11-23, peptide modifications: H3R17me2a H3K18me2, binder concentration: 500 nM",0.011 ± 0.00034
same,peptide microarray binding signal,"[2]; peptide region: H3 11-23, peptide modifications: H3R17me2a H3K18me2, binder concentration: 10 nM",0.0112 ± 0.0018
same,peptide microarray binding signal,"[2]; peptide region: H3 11-23, peptide modifications: H3R17me2a H3K18me2, binder concentration: 100 nM",0.0143 ± 0.00077
same,peptide microarray binding signal,[3]; [5],0.00423 ± 0.00094
same,peptide microarray binding signal,[3]; [6],0.0032 ± 0.00019
same,peptide microarray binding signal,[4]; [5],0.00186 ± 6.1e-05
same,peptide microarray binding signal,[4]; [6],0.001787 ± 1.7e-05
TGGKAPRKQLATK [H3 11-23 T G G K A P Rme2a K Q L A T K],peptide microarray binding signal,"[1]; peptide region: H3 11-23, peptide modifications: H3R17me2a, binder concentration: 50 nM",0.0047 ± 0.00017
same,peptide microarray binding signal,"[1]; peptide region: H3 11-23, peptide modifications: H3R17me2a, binder concentration: 500 nM",0.00767 ± 0.00072
same,peptide microarray binding signal,"[2]; peptide region: H3 11-23, peptide modifications: H3R17me2a, binder concentration: 10 nM",0.00328 ± 9.3e-05
same,peptide microarray binding signal,"[2]; peptide region: H3 11-23, peptide modifications: H3R17me2a, binder concentration: 100 nM",0.00921 ± 0.0033
same,peptide microarray binding signal,[3]; [7],0.001001 ± 8.5e-06
same,peptide microarray binding signal,[3]; [8],0.000742
same,peptide microarray binding signal,[4]; [7],0.00116 ± 7.7e-05
same,peptide microarray binding signal,[4]; [8],0.00156 ± 3e-05
TGGKAPRKQLATK [H3 11-23 T G G K A P Rme2s K Q L A T K],peptide microarray binding signal,"[1]; peptide region: H3 11-23, peptide modifications: H3R17me2s, binder concentration: 50 nM",0.00332 ± 8.4e-05
same,peptide microarray binding signal,"[1]; peptide region: H3 11-23, peptide modifications: H3R17me2s, binder concentration: 500 nM",0.00543 ± 0.00073
same,peptide microarray binding signal,"[2]; peptide region: H3 11-23, peptide modifications: H3R17me2s, binder concentration: 10 nM",0.003163 ± 1.7e-05
same,peptide microarray binding signal,"[2]; peptide region: H3 11-23, peptide modifications: H3R17me2s, binder concentration: 100 nM",0.00411 ± 0.00034
same,peptide microarray binding signal,[3]; [9],0.001 ± 5.2e-05
same,peptide microarray binding signal,[3]; [10],0.00108
same,peptide microarray binding signal,[4]; [9],0.00128 ± 0.00017
same,peptide microarray binding signal,[4]; [10],0.0011 ± 4e-05
TGGKAPRKQLATK [H3 11-23 T G G K A P Rme2a Kme3 Q L A T K],peptide microarray binding signal,"[1]; peptide region: H3 11-23, peptide modifications: H3R17me2a H3K18me3, binder concentration: 50 nM",0.0133 ± 0.00073
same,peptide microarray binding signal,"[1]; peptide region: H3 11-23, peptide modifications: H3R17me2a H3K18me3, binder concentration: 500 nM",0.0186 ± 0.0037
same,peptide microarray binding signal,"[2]; peptide region: H3 11-23, peptide modifications: H3R17me2a H3K18me3, binder concentration: 10 nM",0.0148 ± 0.0037
same,peptide microarray binding signal,"[2]; peptide region: H3 11-23, peptide modifications: H3R17me2a H3K18me3, binder concentration: 100 nM",0.0224 ± 0.0093
same,peptide microarray binding signal,[3]; [11],0.284 ± 0.098
same,peptide microarray binding signal,[3]; [12],0.305 ± 0.1
same,peptide microarray binding signal,[4]; [11],0.0475 ± 0.015
same,peptide microarray binding signal,[4]; [12],0.0213 ± 0.0043
TGGKAPRKQLATK [H3 11-23 T G G K A P Rme2s Kme Q L A T K],peptide microarray binding signal,"[1]; peptide region: H3 11-23, peptide modifications: H3R17me2s H3K18me1, binder concentration: 50 nM",0.00755 ± 0.00027
same,peptide microarray binding signal,"[1]; peptide region: H3 11-23, peptide modifications: H3R17me2s H3K18me1, binder concentration: 500 nM",0.00986 ± 0.00028
same,peptide microarray binding signal,"[2]; peptide region: H3 11-23, peptide modifications: H3R17me2s H3K18me1, binder concentration: 10 nM",0.0187 ± 0.00059
same,peptide microarray binding signal,"[2]; peptide region: H3 11-23, peptide modifications: H3R17me2s H3K18me1, binder concentration: 100 nM",0.0288 ± 0.002
same,peptide microarray binding signal,[3]; [13],0.0153 ± 0.0029
same,peptide microarray binding signal,[3]; [14],0.0127 ± 0.0012
same,peptide microarray binding signal,[4]; [13],0.00368 ± 0.00012
same,peptide microarray binding signal,[4]; [14],0.00254 ± 3.9e-05
TGGKAPRKQLATK [H3 11-23 T G G K A P Rme2a Kme Q L A T K],peptide microarray binding signal,"[1]; peptide region: H3 11-23, peptide modifications: H3R17me2a H3K18me1, binder concentration: 50 nM",0.0073 ± 0.00016
same,peptide microarray binding signal,"[1]; peptide region: H3 11-23, peptide modifications: H3R17me2a H3K18me1, binder concentration: 500 nM",0.0126 ± 0.0004
same,peptide microarray binding signal,"[2]; peptide region: H3 11-23, peptide modifications: H3R17me2a H3K18me1, binder concentration: 10 nM",0.00949 ± 0.00068
same,peptide microarray binding signal,"[2]; peptide region: H3 11-23, peptide modifications: H3R17me2a H3K18me1, binder concentration: 100 nM",0.0322 ± 0.008
same,peptide microarray binding signal,[3]; [15],0.00823 ± 0.0013
same,peptide microarray binding signal,[3]; [16],0.00496 ± 0.00085
same,peptide microarray binding signal,[4]; [15],0.00281 ± 0.00028
same,peptide microarray binding signal,[4]; [16],0.00173 ± 1.7e-05
LATKAARKSAPAT [H3 20-32 L A T K A A R K S A P A T],peptide microarray binding signal,"[1]; peptide region: H3 20-32, binder concentration: 50 nM",0.00505 ± 0.00047
same,peptide microarray binding signal,"[1]; peptide region: H3 20-32, binder concentration: 500 nM",0.00533 ± 9e-05
same,peptide microarray binding signal,"[2]; peptide region: H3 20-32, binder concentration: 10 nM",0.00806 ± 9.3e-05
same,peptide microarray binding signal,"[2]; peptide region: H3 20-32, binder concentration: 100 nM",0.0106 ± 0.00016
same,peptide microarray binding signal,[3]; [17],0.00249 ± 7e-05
same,peptide microarray binding signal,[3]; [18],0.00262 ± 4e-05
same,peptide microarray binding signal,[4]; [17],0.000982 ± 2.1e-05
same,peptide microarray binding signal,[4]; [18],0.00167
TGGKAPRKQLATK [H3 11-23 T G G K A P Rme2s Kme3 Q L A T K],peptide microarray binding signal,"[1]; peptide region: H3 11-23, peptide modifications: H3R17me2s H3K18me3, binder concentration: 50 nM",0.00476 ± 0.00011
same,peptide microarray binding signal,"[1]; peptide region: H3 11-23, peptide modifications: H3R17me2s H3K18me3, binder concentration: 500 nM",0.00814 ± 0.00026
same,peptide microarray binding signal,"[2]; peptide region: H3 11-23, peptide modifications: H3R17me2s H3K18me3, binder concentration: 10 nM",0.0107 ± 0.0017
same,peptide microarray binding signal,"[2]; peptide region: H3 11-23, peptide modifications: H3R17me2s H3K18me3, binder concentration: 100 nM",0.0204 ± 0.0049
same,peptide microarray binding signal,[3]; [19],0.0681 ± 0.028
same,peptide microarray binding signal,[3]; [20],0.0469 ± 0.0085
same,peptide microarray binding signal,[4]; [19],0.0662 ± 0.01
same,peptide microarray binding signal,[4]; [20],0.0267 ± 0.0059
TGGKAPRKQLATK [H3 11-23 T G G K A P Rme2s Kac Q L A T K],peptide microarray binding signal,"[1]; peptide region: H3 11-23, peptide modifications: H3R17me2s H3K18ac, binder concentration: 50 nM",0.00658 ± 0.00084
same,peptide microarray binding signal,"[1]; peptide region: H3 11-23, peptide modifications: H3R17me2s H3K18ac, binder concentration: 500 nM",0.0081 ± 0.0003
same,peptide microarray binding signal,"[2]; peptide region: H3 11-23, peptide modifications: H3R17me2s H3K18ac, binder concentration: 10 nM",0.00776 ± 0.00012
same,peptide microarray binding signal,"[2]; peptide region: H3 11-23, peptide modifications: H3R17me2s H3K18ac, binder concentration: 100 nM",0.0133 ± 0.00095
same,peptide microarray binding signal,[3]; [21],0.00415 ± 0.00025
same,peptide microarray binding signal,[3]; [22],0.00468 ± 0.00016
same,peptide microarray binding signal,[4]; [21],0.00156 ± 4.6e-05
same,peptide microarray binding signal,[4]; [22],0.001441 ± 1.4e-05
TGGKAPRKQLATK [H3 11-23 T G G K A P Rme2s Kme2 Q L A T K],peptide microarray binding signal,"[1]; peptide region: H3 11-23, peptide modifications: H3R17me2s H3K18me2, binder concentration: 50 nM",0.00549 ± 0.0002
same,peptide microarray binding signal,"[1]; peptide region: H3 11-23, peptide modifications: H3R17me2s H3K18me2, binder concentration: 500 nM",0.0107 ± 0.00094
same,peptide microarray binding signal,"[2]; peptide region: H3 11-23, peptide modifications: H3R17me2s H3K18me2, binder concentration: 10 nM",0.0163 ± 0.0016
same,peptide microarray binding signal,"[2]; peptide region: H3 11-23, peptide modifications: H3R17me2s H3K18me2, binder concentration: 100 nM",0.0188 ± 0.0013
same,peptide microarray binding signal,[3]; [23],0.02 ± 0.0013
same,peptide microarray binding signal,[3]; [24],0.0106 ± 0.0017
same,peptide microarray binding signal,[4]; [23],0.00296 ± 0.00028
same,peptide microarray binding signal,[4]; [24],0.00259 ± 6.1e-05
